# Source: PubChem BioAssay AID488857 (Sanford-Burnham Center for Chemical Genomics, 2010)
# The campaign covered roughly 1,400 compounds. About 560 (40%) were called active. The set was probably picked from earlier hits. This is one part of the list. Values without a mark were called inactive.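 The calls were made as follows: active = mean inhibition over duplicate tests at 10 µM above 50%; inactive = the rest.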
# Assay: ASC/caspase-1 reporter retest in S. cerevisiae at one dose, specificity check for NALP1 project (AID 488857)
# Conditions: S. cerevisiae ASC/Caspase-1, beta-galactosidase luminescence, 24 h; at 10 µM; active compounds read high
row,SMILES,inhibition
1,O=C(Cc1coc2cc3c(cc12)CCC3)NCC1(N2CCCCC2)CCCCC1,45%
2,O=C1CN(c2nnnn2-c2ccccc2)CCN1,40.9%
3,O=P(CCCCCCCCCP(=O)(c1ccccc1)c1ccccc1)(c1ccccc1)c1ccccc1,47.2%
4,CCOc1cccc(N2C(=O)CC(N3CCN(c4ccc(S(=O)(=O)CC)cc4)CC3)C2=O)c1 (stereo not given),34.4%
5,Cc1nc2ccc(NC(=O)c3cc([N+](=O)[O-])cc([N+](=O)[O-])c3Cl)cc2s1,42.2%
6,CC1CN(S(=O)(=O)c2ccc(C(=O)Nc3nc(-c4cc5ccccc5o4)cs3)cc2)CC(C)O1 (stereo not given),32.9%
7,O=C(Nc1ccc(-c2cn3ccccc3n2)cc1)c1ccco1,84% (active)
8,N#CC1=C(N)Oc2n[nH]c(-c3cccs3)c2C1C1CCCCC1 (stereo not given),46.4%
9,CCN(CC1COc2ccccc2O1)S(=O)(=O)c1ccc(C)cc1 (stereo not given),43.9%
10,CC(=O)N1CCCc2cc(S(=O)(=O)N3CCc4ccccc4C3)ccc21,45.2%
11,OC(CN1CCN(Cc2ccccc2)CC1)Cn1c2ccccc2c2ccccc21 (stereo not given),56.6% (active)
12,CCOC(=O)c1c(NC2OC(=O)c3c2ccc(OC)c3OC)sc(C(=O)OC(C)(C)C)c1C (stereo not given),65.2% (active)
13,Cc1cc(=O)n2ccccc2c1C#N,15.6%
14,CCOC(=O)N1CCC(=NNS(=O)(=O)c2cccc([N+](=O)[O-])c2)CC1,31.6%
15,CCOc1ccc2nc(SC3CC(=O)N(c4cccc(OC)c4)C3=O)sc2c1 (stereo not given),85% (active)
16,Cc1cs/c(=N\N=C\c2ccccc2)n1Cc1ccco1,54.1% (active)
17,CN1C(=O)CSc2ccc(NC(=O)N3CCN(c4ccccn4)CC3)cc21,40.5%
18,O=C(NC(N1CCOCC1)C(Cl)(Cl)Cl)c1ccc(Br)cc1 (stereo not given),-14.2%
19,O=[N+]([O-])c1ccc(OCC(O)CN2CCN(c3ccccc3F)CC2)cc1 (stereo not given),51.8% (active)
20,O=C(NN1C(=O)c2cc(Br)ccc2NC1c1cc(Br)cc(Br)c1O)c1ccncc1 (stereo not given),76.2% (active)
21,C=CCCCCc1nc2ccccc2c(=O)n1N,36.1%
22,CC(C)Sc1nnc([C@H](Cc2ccccc2)NC(=O)OC(C)(C)C)o1,41.7%
23,S=C1SCN(Cc2cccnc2)CN1Cc1cccnc1,89.2% (active)
24,O=C(CSC1=NS(=O)(=O)c2ccccc21)Nc1ccccc1,43.5%
25,CC(C)Oc1ccc2c(=O)c(-c3ccccc3)coc2c1,73.6% (active)
26,COc1ccccc1OCCCCN1CCN(c2ccccc2OC)CC1,21.9%
27,CCN1c2ccccc2-c2nc3ccccc3n2C1c1cccs1 (stereo not given),63.7% (active)
28,O=C(CCl)Nc1cc(-c2ccccc2)nn1-c1ccccc1,78.5% (active)
29,O=C1N/C(=N\N=C\c2cccnc2)SC1Cc1ccc(SC(F)F)cc1 (stereo not given),29.8%
30,COc1cc(/C=C2/CCc3ccccc3C2=O)cc(OC)c1OC,69.8% (active)
